Data taken from PubChem BioAssay (Tox21).
Inconclusive results are not listed. Activity calls are given as the source filed them. Unless noted, the call rests on the fitted dose curve; in most records, active means well fitted curve in the direction sought with a large enough effect in the repeat runs; inconclusive means weak or mixed curves; inactive means no such curve, though single readings can be large; an effect the other way counts as inactive or inconclusive.

Legend:
[1] = qHTS assay to identify small molecule antagonists of the peroxisome proliferator-activated receptor delta (PPARd) signaling pathway - cell viability counter screen (AID 743213); further: nearly all actives have a fitted effect of over 50% in size
Summary of the method: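 Agonist-stimulated (L165041, 300 nM final) HEK293H PPARd UAS-bla cells are exposed to compounds for 17 h at 37 C, and ATP-based luminescence (CellTiter-Glo) from the same wells reports cytotoxicity.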

[2] = qHTS assay to identify small molecule antagonists of the farnesoid-X-receptor (FXR) signaling pathway - cell viability counter screen (AID 743221; active means well fitted cell-killing curve with a large enough effect in the repeat runs, not every such curve was filed as active; further: nearly all actives have a fitted effect of over 50% in size)
Summary of the method: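 HEK 293T FXR-bla cells, 5 h pre-incubation; compound + CDCA 50 uM final, 16 h, 37 C; beta-lactamase FRET read first, then CellTiter-Glo luminescence, 30 min RT.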

[3] = qHTS assay to identify small molecule agonists of the NFkB signaling pathway - cell viability counter screen (AID 1159515; calls by dose curve; further: series mostly up to about 61 µM; nearly all actives have a fitted effect of over 55% in size)
Summary of the method: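 NFkB-bla ME-180 cells, 2,000/well, were plated overnight at 37 C, 5% CO2, then exposed to compounds in DMSO for 5 hr. After the bla FRET read, CellTiter-Glo was added to the same wells; luminescence was read after 30 min at room temperature.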

[4] = qHTS assay to identify small molecule agonists of the endoplasmic reticulum stress response signaling pathway (AID 1159516; active means well fitted activation curve with a large enough effect in the signal ratio in the repeat runs, not every such curve was filed as active; the % refers to the signal ratio)
Summary of the method: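 CellSensor ESRE-bla HeLa cells, carrying a beta-lactamase reporter driven by the ER stress response element, were plated overnight and exposed to compounds for 5 hr at 37 C. Reporter activity was read as FRET substrate fluorescence after 2 hr at room temperature.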

[5] = qHTS assay to identify small molecule antagonists of the retinoid-related orphan receptor gamma (ROR-gamma) signaling pathway - cell viability counter screen (AID 1159520); further: nearly all actives have a fitted effect of over 50% in size
Summary of the method: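 Cytotoxicity was read from cellular ATP (CellTiter-Glo luminescence) after 16 hr at 37 C with 1 uM doxycycline induction. The inducer was added 2 hr after compound transfer to Tet-on ROR gamma CHO cells.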

[6] = target: Nuclear receptor ROR-gamma (Homo sapiens) (UniProt P51449); experiment: qHTS assay to identify small molecule antagonists of the retinoid-related orphan receptor gamma (ROR-gamma) signaling pathway (AID 1159521;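 further: CHO cells with doxycycline inducible ROR-gamma driving an RORE luciferase reporter; top concentration of the series differs between compounds; nearly all actives have a fitted effect of over 50% in size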)
Summary of the method: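 Luminescence readout (ONE-Glo, 30 min RT) after 16 h doxycycline induction; loss of signal scored as antagonism. CHO cells with TET-inducible RORγ and RORE-LUC reporter; compounds added 2 h before 1 uM final doxycycline.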

[7] = qHTS assay to identify small molecule agonists of the AP-1 signaling pathway (AID 1159526; calls by dose curve)
[8] = target: Retinoic acid receptor RXR-alpha (Homo sapiens) (UniProt P19793); experiment: qHTS assay to identify small molecule agonists of the RXR signaling pathway (AID 1159527; calls by dose curve; further: nearly all actives have a fitted effect of over 35% in size)
Retinoic acid receptor RXR-alpha (Homo sapiens), sequence (P19793 whole entry, looked up): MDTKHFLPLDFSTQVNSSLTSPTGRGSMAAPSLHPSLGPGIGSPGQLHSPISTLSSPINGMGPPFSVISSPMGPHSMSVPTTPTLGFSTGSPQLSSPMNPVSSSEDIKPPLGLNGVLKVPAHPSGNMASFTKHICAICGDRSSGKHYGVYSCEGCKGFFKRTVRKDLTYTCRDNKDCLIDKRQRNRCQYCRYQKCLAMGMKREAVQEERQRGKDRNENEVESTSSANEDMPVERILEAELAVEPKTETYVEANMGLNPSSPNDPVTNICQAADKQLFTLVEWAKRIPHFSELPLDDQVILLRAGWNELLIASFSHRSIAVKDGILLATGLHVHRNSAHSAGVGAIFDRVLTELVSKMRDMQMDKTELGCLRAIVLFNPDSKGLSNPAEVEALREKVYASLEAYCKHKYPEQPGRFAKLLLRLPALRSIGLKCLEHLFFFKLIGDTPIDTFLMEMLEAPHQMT
Summary of the method: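 Agonist mode; 9-cis retinoic acid positive control. HEK 293T UAS-bla reporter cells, 2% charcoal-stripped FBS, 16 hr compound exposure at 37 C/5% CO2. LiveBLAzer B/G FRET substrate 2 hr RT; ex 405, em 460/530 nm.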

[9] = qHTS assay to identify small molecule agonists of the RXR signaling pathway - cell viability counter screen (AID 1159529)
Summary of the method: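 Luminescence from CellTiter-Glo (30 min, RT) measured viability in the same wells as the beta-lactamase reporter readout. Cells: GeneBLAzer RXR-alpha HEK 293T, 2% charcoal-stripped FBS. Compound exposure 16 hr, 37 C.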

[10] = target: Peroxisome proliferator-activated receptor delta (Homo sapiens) (UniProt Q03181); experiment: qHTS assay to identify small molecule agonists of the peroxisome proliferator-activated receptor delta (PPARd) signaling pathway (AID 743212; calls by dose curve)
Peroxisome proliferator-activated receptor delta (Homo sapiens), sequence (Q03181 whole entry, looked up): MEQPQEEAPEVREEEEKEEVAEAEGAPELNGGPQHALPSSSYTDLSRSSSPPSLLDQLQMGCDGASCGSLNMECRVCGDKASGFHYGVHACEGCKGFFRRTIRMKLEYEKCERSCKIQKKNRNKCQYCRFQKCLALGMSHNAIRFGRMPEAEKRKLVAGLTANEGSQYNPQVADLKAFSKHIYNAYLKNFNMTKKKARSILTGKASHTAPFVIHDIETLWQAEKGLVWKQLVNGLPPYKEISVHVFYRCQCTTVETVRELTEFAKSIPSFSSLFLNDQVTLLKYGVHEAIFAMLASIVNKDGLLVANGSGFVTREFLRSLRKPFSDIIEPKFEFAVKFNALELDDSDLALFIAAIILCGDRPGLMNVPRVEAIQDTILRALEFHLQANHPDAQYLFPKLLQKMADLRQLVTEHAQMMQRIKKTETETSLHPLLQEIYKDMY
Summary of the method: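 HEK293H PPARd-bla cells; 5 h preincubation 37 C/5% CO2; compound (DMSO) 37 C; LiveBLAzer B/G FRET substrate 2 h RT; fluorescence intensity.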

[11] = target: Peroxisome proliferator-activated receptor delta (Homo sapiens) (UniProt Q03181); experiment: qHTS assay to identify small molecule antagonists of the peroxisome proliferator-activated receptor delta (PPARd) signaling pathway (AID 743215; active means well fitted inhibition curve with a large enough effect in the signal ratio in the repeat runs, not every such curve was filed as active; the % refers to the signal ratio; further: series mostly up to about 62 µM)
Summary of the method: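 PPARd UAS-bla HEK293H cells were pre-incubated 5 h at 37 C, then given test compounds in DMSO plus agonist L165041 (300 nM final). After 17 h at 37 C, beta-lactamase FRET substrate was added; fluorescence read after 2 h at room temperature.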

[12] = qHTS assay to identify small molecule agonists of the farnesoid-X-receptor (FXR) signaling pathway - cell viability counter screen (AID 743218); further: nearly all actives have a fitted effect of over 45% in size
Summary of the method: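 FXR-UAS-bla HEK 293T cells, plated 5 h at 37 C, were exposed to compounds for 16 h at 37 C. CellTiter-Glo was then added to the same wells as the bla readout; luminescence read after 30 min at room temperature.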

[13] = target: Vitamin D3 receptor (Homo sapiens) (UniProt P11473); experiment: qHTS assay to identify small molecule antagonists of the vitamin D receptor (VDR) signaling pathway (AID 743223; active means well fitted inhibition curve with a large enough effect in the signal ratio in the repeat runs, not every such curve was filed as active; the % refers to the signal ratio)
Vitamin D3 receptor (Homo sapiens), sequence (P11473 whole entry, looked up): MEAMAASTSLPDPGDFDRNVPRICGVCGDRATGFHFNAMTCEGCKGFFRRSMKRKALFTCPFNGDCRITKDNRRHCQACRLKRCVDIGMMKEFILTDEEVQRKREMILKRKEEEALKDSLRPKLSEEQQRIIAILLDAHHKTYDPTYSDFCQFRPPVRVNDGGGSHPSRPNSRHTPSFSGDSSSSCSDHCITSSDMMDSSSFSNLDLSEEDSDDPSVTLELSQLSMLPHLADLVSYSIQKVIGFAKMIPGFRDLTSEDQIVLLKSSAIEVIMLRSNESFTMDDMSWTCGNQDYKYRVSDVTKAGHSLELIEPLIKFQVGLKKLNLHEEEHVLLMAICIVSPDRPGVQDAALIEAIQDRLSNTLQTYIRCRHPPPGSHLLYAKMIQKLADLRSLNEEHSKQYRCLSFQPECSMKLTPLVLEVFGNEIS
Summary of the method: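 Beta-lactamase reporter read-out: FRET substrate fluorescence after 2 h at room temperature, following 16 h exposure of VDR-bla cells to test compound plus 3 nM (final) 1alpha,25-dihydroxyvitamin D3 agonist at 37C.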

[14] = qHTS assay to identify small molecule antagonists of the vitamin D receptor (VDR) signaling pathway - cell viability counter screen (AID 743225); further: nearly all actives have a fitted effect of over 50% in size
Summary of the method: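 Viability counter screen run in the same wells as the beta-lactamase reporter assay: HEK 293T VDR-UAS-bla cells, 16 h compound exposure at 37C with 3 nM (final) 1-alpha,25-dihydroxyvitamin D3. CellTiter-Glo luminescence, 30 min, room temperature.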

[15] = target: Bile acid receptor (Homo sapiens) (UniProt Q96RI1); experiment: qHTS assay to identify small molecule antagonists of the farnesoid-X-receptor (FXR) signaling pathway (AID 743217; active means well fitted inhibition curve with a large enough effect in the signal ratio in the repeat runs, not every such curve was filed as active; the % refers to the signal ratio)
Bile acid receptor (Homo sapiens), sequence (Q96RI1 whole entry, looked up): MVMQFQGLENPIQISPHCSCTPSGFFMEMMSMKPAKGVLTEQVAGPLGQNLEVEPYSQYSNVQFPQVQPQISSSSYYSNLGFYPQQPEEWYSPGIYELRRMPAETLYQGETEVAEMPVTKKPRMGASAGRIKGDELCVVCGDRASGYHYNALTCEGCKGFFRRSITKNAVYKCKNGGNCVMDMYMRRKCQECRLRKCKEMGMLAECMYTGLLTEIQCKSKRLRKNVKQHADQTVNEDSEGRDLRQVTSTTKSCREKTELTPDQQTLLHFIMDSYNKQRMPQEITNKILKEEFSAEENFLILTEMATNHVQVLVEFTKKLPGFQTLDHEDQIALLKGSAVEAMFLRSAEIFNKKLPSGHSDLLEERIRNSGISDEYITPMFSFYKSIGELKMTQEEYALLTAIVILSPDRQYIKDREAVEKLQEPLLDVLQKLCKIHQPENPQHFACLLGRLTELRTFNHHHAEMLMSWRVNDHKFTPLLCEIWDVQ
Summary of the method: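 FXR-UAS-bla HEK 293T cells pre-incubated 5 h at 37 °C, then exposed to compounds with chenodeoxycholic acid (50 uM final) for 16 h at 37 °C. Beta-lactamase reporter read by LiveBLAzer B/G FRET substrate fluorescence after 2 h at room temperature.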

[16] = target: Bile acid receptor (Homo sapiens) (UniProt Q96RI1); experiment: qHTS assay to identify small molecule agonists of the farnesoid-X-receptor (FXR) signaling pathway (AID 743220; active means well fitted activation curve with a large enough effect in the signal ratio in the repeat runs, not every such curve was filed as active; the % refers to the signal ratio)
Summary of the method: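 Beta-lactamase reporter under UAS control in GeneBLAzer FXR HEK 293T cells (5000/well) measured with LiveBLAzer FRET substrate after 2 h at room temperature. Compound exposure lasted 16 h at 37C.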

[17] = target: Vitamin D3 receptor (Homo sapiens) (UniProt P11473); experiment: qHTS assay to identify small molecule agonists of the vitamin D receptor (VDR) signaling pathway (AID 743222; calls by dose curve)
Summary of the method: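 VDR-bla cells were plated 4 h at 37C/5% CO2, then exposed to compounds in DMSO for 16 h. After LiveBLAzer B/G FRET substrate addition and 2 h at room temperature, beta-lactamase reporter fluorescence was read.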

[18] = qHTS assay to identify small molecule agonists of the AP-1 signaling pathway - cell viability counter screen (AID 1159525; calls by dose curve; further: nearly all actives have a fitted effect of over 55% in size)
Summary of the method: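 Luminescent ATP readout (Cell Titer Glo, 30 min RT), normalised to DMSO and tetra n-octyl ammonium bromide controls. Cells were ME-180 AP-1-bla in 0.5% dialyzed FBS Opti-MEM, with a 5 h, 37 °C compound exposure.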

[19] = qHTS assay to identify small molecule agonists of the vitamin D receptor (VDR) signaling pathway - cell viability counter screen (AID 743224)
Summary of the method: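 VDR-bla cells were preincubated 4 h at 37C/5% CO2, then exposed to compounds for 16 h. After the 2 h room-temperature bla FRET read, CellTiter-Glo was added to the same wells and luminescence read after 30 min.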

Measured: Potency

COc1cnc(NS(=O)(=O)c2ccc(N)cc2)nc1
inactive: [1] | [2] | [3] | [4] | [5] | [6] | [7] | [8] | [9]

CC(C)(O)CCCC1=CCC(C=O)CC1 (configuration not stated)
not listed: [15] | [16] | [17] | [18] | [19]
inactive: all other assays above

O=C1CC2(CCCC2)CC(=O)N1CCNCC1COc2ccccc2O1 (configuration not stated)
not listed: [10] | [11] | [19]
inactive: all other assays above

CCCC(C)C(O)CC (configuration not stated)
not listed: [9] | [10] | [11] | [13]
inactive: all other assays above

O=S(=O)(O)CC(O)CCl (configuration not stated)
not listed: [9] | [11]
inactive: all other assays above

CCCCCCCOC(C)=O
not listed: [12] | [13] | [14] | [15] | [16]
inactive: all other assays above

CCCCN=C(N)N=C(N)N
not listed: [12] | [13] | [15] | [16] | [17]
inactive: all other assays above

CCCCOCCCC
not listed: [8] | [10] | [11] | [15] | [16] | [18]
inactive: all other assays above

CC[C@@]1(c2ccccc2)NC(=O)N(C)C1=O
not listed: [11] | [13]
inactive: all other assays above

CC(O)C(CO)C(C)O (configuration not stated)
not listed: [2] | [5] | [13] | [15] | [16] | [17] | [19]
inactive: all other assays above

CCOC(=O)c1ccc(N(C)C)cc1
not listed: [15] | [16]
inactive: all other assays above

CN1C(CCl)Nc2cc(Cl)c(S(N)(=O)=O)cc2S1(=O)=O (configuration not stated)
not listed: [9] | [15] | [16] | [18]
inactive: all other assays above

COc1cc(OC)cc(OC)c1
not listed: [10]
inactive: all other assays above

CCOC(=O)CC(C(C)=O)C(C)=O
not listed: [15] | [16]
inactive: all other assays above

COC(=O)N/N=C/c1c[n+]([O-])c2ccccc2[n+]1[O-]
not listed: [9] | [12] | [13] | [17]
inactive: all other assays above

Cc1nc2ccc(Cl)cc2[nH]1
not listed: [2] | [10] | [11] | [14] | [18]
inactive: all other assays above

CC(C)(C)C(=O)NCCCC(=O)O
not listed: [2] | [9] | [15] | [16]
inactive: all other assays above

CN(C)CCc1c[nH]c2ccc(CS(=O)(=O)N3CCCC3)cc12
not listed: [14] | [15] | [16] | [19]
inactive: all other assays above
